The record followed here is PubChem BioAssay (NCATS).

Assay [1] deals with Glutathione peroxidase 1 (Homo sapiens) (UniProt P07203). Nature of the assay: Primary qHTS Assay for Inhibitors of Recombinant Selenoprotein Glutathione Peroxidase 1 (GPX1) (AID 1845191). Also: nearly all actives have a fitted effect of over 65% in size. As to activity, negative = inhibition: % is scaled to controls: 0 for no effect and ±100 for the full control effect. Put shortly:
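GR-coupled assay: compounds preincubated 30 min at room temperature with GPX1, then reaction started with CHP; final 10 nM GPX1, 1 mM GSH, 0.5 mM CHP, 0.5 mM NADPH, 100 nM GR, 0.01% BSA, pH 7.5 Tris buffer. NADPH fluorescence (340/450 nm) read at 0 and 15 min.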
For orientation: qHTS replaces the single test concentration by a dilution series.

Assay [2] deals with Phospholipid hydroperoxide glutathione peroxidase GPX4 (Homo sapiens) (UniProt P36969). Nature of the assay: Primary qHTS Assay for Inhibitors of Recombinant Selenoprotein Glutathione Peroxidase 4 (GPX4) (AID 1845192). Also: nearly all actives have a fitted effect of over 65% in size. Put shortly: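 GR-coupled assay: recombinant GPX4 preincubated 30 min with compound at room temperature; final 200 nM GPX4, 1 mM GSH, 0.5 mM cumene hydroperoxide, 0.5 mM NADPH, 100 nM GR, 0.01% BSA, pH 7.5 Tris. NADPH fluorescence (340/450 nm) read at 0 and 15 min.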

Assay [3] concerns the target Luciferin 4-monooxygenase (Photinus pyralis) (UniProt P08659). Kind of assay: Primary firefly luciferase (FLuc) qHTS assay for identification of artifact compounds. (AID 1845220). Also: nearly all actives have a fitted effect of over 60% in size. Put shortly:
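D-luciferin and ATP (10 uM each, final) in Tris acetate buffer pH 7.6 were incubated with compounds for 15 min at room temperature. The reaction was started with 10 nM Photinus pyralis luciferase and luminescence read after 5 min. Percent inhibition was fitted to a 4-parameter Hill equation.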

Assay [4] can be described thus: Primary fluorescence-based thiol-reactive (MSTI) qHTS assay for identification of artifact compounds. (AID 1845221). Also: nearly all actives have a fitted effect of over 65% in size. Also: potency is read from the fitted curve at half-maximal effect. As to activity change, negative = thiol reactive: series mostly up to about 54 µM. The method, boiled down: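 Compounds were incubated 1 h at room temperature in the dark with the MSTI probe (4 uM) in PBS pH 7.4, 2% DMSO. Signals were normalized between Acetyl-MSTI and MSTI.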
The test system of assay [5] is Nanoluciferase (engineered Oplophorus gracilirostris luciferase). Kind of assay: Primary Nanoluciferase (NLuc) qHTS assay for identification of artifact compounds. (AID 1845222).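 Also: series mostly up to about 54 µM; 0% = DMSO and -100% = no enzyme.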 Put shortly: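 Diluted conditioned medium from NLuc-expressing S16 cells treated with compounds for 15 min at room temperature, then Nano-Glo substrate added; luminescence read after 5 min. Percent inhibition versus no-enzyme and DMSO controls fitted to 4-parameter Hill equation.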

The nature of assay [6]: Primary redox qHTS assay for identification of artifact compounds. (AID 1845223).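 Also: 0% = DMSO and 100% = reference compound.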 The method, boiled down:
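Amplex Red (25 uM) and HRP (250 mU/mL) in HBSS, with compounds for 15 min, then 250 uM DTT for 30 min, room temperature, dark. Fluorescence 525/598 nm read; normalized to DMSO and 10 uM DA3003; Hill fit.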

Values without a mark were called inactive. Inconclusive results are not listed. Activity calls are given as the source filed them. Calls follow the shape of the dose curve; as a rule, active = well fitted curve in the direction sought with a large enough effect; inconclusive = small, poorly fitted or top-dose-only effect, or another doubt; inactive = no such curve, though single readings can be large; an effect the other way counts as inactive or inconclusive.

Sequence of Glutathione peroxidase 1 (Homo sapiens) (P07203 whole entry, looked up): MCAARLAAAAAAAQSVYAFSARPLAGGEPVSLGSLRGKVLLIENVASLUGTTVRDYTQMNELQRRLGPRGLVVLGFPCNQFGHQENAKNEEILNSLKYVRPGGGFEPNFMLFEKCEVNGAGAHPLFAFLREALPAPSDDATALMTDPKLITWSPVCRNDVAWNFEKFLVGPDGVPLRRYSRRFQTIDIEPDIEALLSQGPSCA
Sequence of Phospholipid hydroperoxide glutathione peroxidase GPX4 (Homo sapiens) (P36969 whole entry, looked up): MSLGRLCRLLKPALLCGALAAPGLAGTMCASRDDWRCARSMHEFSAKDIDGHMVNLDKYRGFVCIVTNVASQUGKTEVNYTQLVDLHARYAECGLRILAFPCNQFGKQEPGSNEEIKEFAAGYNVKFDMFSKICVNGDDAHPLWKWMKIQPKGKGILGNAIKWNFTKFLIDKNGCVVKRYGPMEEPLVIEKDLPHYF

With `CC(C)CC[C@@H](O)[C@](C)(O)[C@H]1CC[C@@]2(O)C3=CC(=O)[C@@H]4C[C@@H](O)[C@@H](O)C[C@]4(C)[C@H]3CC[C@]12C`, the Potency result in assay [1], in assay [2], in assay [3], in assay [4], in assay [5] and in assay [6] was “inactive” throughout.
Regarding `CC1(C)CC[C@]2(C(=O)O[C@@H]3O[C@H](CO)[C@@H](O)[C@H](O)[C@H]3O)CC[C@]3(C)C(=CCC4[C@@]5(C)C[C@H](O)[C@H](O[C@@H]6O[C@H](C(=O)O)[C@@H](O)[C@H](O)[C@H]6O)[C@@](C)(CO)C5CC[C@]43C)C2C1` (stereo not given in full), the Potency result in assay [1] and in assay [2] was “inactive” each time. For the same molecule, in assay [3], the outcome is “inactive [at 11.6 µM]”. Further, the activity change, negative = thiol reactive in assay [4] was 8.46% [at 11.5 µM]. Moreover, in assay [5], the activity, negative = inhibition is 1.06% [at 11.6 µM]. The redox activity (% of DA3003) in assay [6] is -11.2% [at 11.5 µM].
For the molecule `CC(=O)O[C@@H]1[C@H](O[C@@H]2O[C@H](CO)[C@@H](O)[C@H](O)[C@H]2O)[C@@H](O[C@@H]2O[C@@H](C)[C@H](O)[C@@H](O[C@@H]3O[C@H](CO)[C@@H](O)[C@H](O)[C@H]3O)[C@H]2O)[C@H](OC(=O)[C@]23CCC(C)(C)C[C@H]2C2=CCC4[C@@]5(C)C[C@H](O)[C@H](O[C@@H]6O[C@H](C(=O)O)[C@@H](O)[C@H](O)[C@H]6O)[C@@](C)(C(=O)O)C5CC[C@@]4(C)[C@]2(C)CC3)O[C@@H]1C` (stereo not given in full), the Potency entry in assay [1] and in assay [2] was “inactive” throughout. In assay [3], the outcome is “inactive [at 11.6 µM]”. Moreover, the activity change, negative = thiol reactive in assay [4] is 244% [at 11.5 µM]. Besides, the activity, negative = inhibition in assay [5] is 4.94% [at 11.6 µM]. Also, the redox activity (% of DA3003) in assay [6] was -2.45% [at 11.5 µM].
As for `C[C@H]1CC[C@@]2(OC1)O[C@H]1CC3C4CC[C@H]5C[C@@H](O)CC[C@]5(C)C4CC(=O)[C@]3(C)[C@H]1[C@@H]2C` (stereo not given in full), the Potency result in assay [1], in assay [2], in assay [3], in assay [4], in assay [5] and in assay [6] was “inactive” in each case.
For `CCC(=O)OCC(=O)[C@@]1(OC(=O)CC)[C@@H](C)C[C@H]2[C@@H]3CCC4=CC(=O)C=C[C@]4(C)[C@@]3(F)[C@@H](O)C[C@@]21C`, the Potency result in assay [1], in assay [2], in assay [3], in assay [4], in assay [5] and in assay [6] was “inactive” throughout.
Turning to `COc1cc(Cc2cnc(N)nc2N)c(C(C)C)cc1OC`, the Potency result in assay [1], in assay [2], in assay [3], in assay [4], in assay [5] and in assay [6] was “inactive” each time.
As to `O=S(=O)(O)c1ccc(Nc2ncnc3c2ncn3[C@@H]2O[C@H](CO)[C@@H](O)[C@H]2O)cc1`, the Potency result in assay [1], in assay [2], in assay [3], in assay [4], in assay [5] and in assay [6] was “inactive” each time.
Consider `CC(C)=C1CC2[C@](C)(CC[C@@H](OC(=O)C3(C)OC3C)[C@@]2(C)O)CC1=O` (stereo not given in full), for which the Potency result in assay [1], in assay [2], in assay [3], in assay [4], in assay [5] and in assay [6] was “inactive” in each case.
On to `CC(=O)OC[C@]12[C@@H](OC(=O)c3ccoc3)C[C@@H]3[C@@H](OC(C)=O)[C@]1(OC3(C)C)[C@@](C)(O)C[C@H](OC(=O)c1ccoc1)[C@@H]2OC(=O)c1ccoc1`, for which the Potency entry in assay [1], in assay [2], in assay [3], in assay [4], in assay [5] and in assay [6] was “inactive” throughout.
Consider `CC(=O)OC[C@]12[C@H](OC(C)=O)[C@H](OC(=O)c3ccccc3)[C@@H]3[C@@H](OC(C)=O)[C@]1(OC3(C)C)[C@H](C)C[C@H](OC(=O)c1ccccc1)[C@@H]2OC(=O)c1ccccc1`, for which the Potency result in assay [1], in assay [2], in assay [3], in assay [4], in assay [5] and in assay [6] was “inactive” in each case.
Turning to `CC[C@H]1OC(=O)[C@H](C)C(=O)[C@H](C)[C@@H](OC2O[C@H](C)C[C@H](N(C)C)[C@H]2O)[C@@H](C)C[C@@H](C)C(=O)/C=C/[C@]1(C)O` (stereo not given in full), the Potency result in assay [1], in assay [2], in assay [3], in assay [4], in assay [5] and in assay [6] was “inactive” in each case.
In the case of `COc1cc(O)cc(C)c1C(=O)O[C@H]1[C@@H](O)[C@@H](n2ccc(=O)[nH]c2=O)O[C@@H]1CO`, the Potency result in assay [1], in assay [2], in assay [3], in assay [4], in assay [5] and in assay [6] was “inactive” throughout.
Regarding `NC(=O)c1ccc(F)c2c1C[C@@H](N(C1CCC1)C1CCC1)CO2`, the Potency result in assay [1], in assay [2], in assay [3], in assay [4], in assay [5] and in assay [6] was “inactive” each time.
As to `On1ncc(C2CCNCC2)c1-c1cccc(-c2ccccc2)c1`, the Potency entry in assay [1], in assay [2], in assay [3], in assay [4], in assay [5] and in assay [6] was “inactive” throughout.
On to `COC(=O)C(CC1(O)c2ccccc2N2C(=O)C(CC(C)C)NC21)n1cnc2ccccc2c1=O` (stereo not given), for which the Potency result in assay [1], in assay [2], in assay [3], in assay [4], in assay [5] and in assay [6] was “inactive” each time.
On to `CC1(C)CC[C@]2(C(=O)O[C@@H]3O[C@H](CO)[C@@H](O)[C@H](O)[C@H]3O)CC[C@]3(C)C(=CCC4[C@@]5(C)CC[C@H](O[C@@H]6O[C@H](C(=O)O)[C@@H](O[C@@H]7O[C@H](CO)[C@@H](O)[C@H](O)[C@H]7O)[C@H](O)[C@H]6O)C(C)(C)C5CC[C@]43C)C2C1` (stereo not given in full), for which the Potency entry in assay [1] and in assay [2] was “inactive” throughout. In addition, the outcome in assay [3] was “inactive [at 11.6 µM]”. Also, in assay [4], the activity change, negative = thiol reactive was 348% [at 11.5 µM]. In assay [5], the activity, negative = inhibition was 4.13% [at 11.6 µM]. Besides, the redox activity (% of DA3003) in assay [6] is 3.95% [at 11.5 µM].
For the molecule `Cc1cc(-c2nncc3c(C(C)(C)C)c(OCc4ncnn4C)nn23)no1`, the Potency result in assay [1], in assay [2], in assay [3], in assay [4], in assay [5] and in assay [6] was “inactive” in each case.
With `C[C@@H]1[C@H]2[C@H](O[C@@H]3O[C@H](CO)[C@@H](O)[C@H](O)[C@H]3O)OC=C(C(=O)O)[C@H]2C[C@@H]1OC(=O)/C=C/c1ccc(O)cc1`, the Potency entry in assay [1], in assay [2], in assay [3], in assay [5] and in assay [6] was “inactive” throughout. Further, the Potency in assay [4] is 10.3 µM (active).
Regarding `CC1(O)CC(O)C2C(C(=O)O)=COC(OC3OC(CO)C(O)C(O)C3OC(=O)/C=C/c3ccc(O)cc3)C21` (stereo not given), the Potency result in assay [1], in assay [2], in assay [3], in assay [5] and in assay [6] was “inactive” throughout. Moreover, the Potency in assay [4] is 4.12 µM (active).
`CC1=CC(=O)[C@]2(O[C@@H]3O[C@@H](C)[C@H](O)[C@@H](O)[C@H]3O)C=CO[C@@H](O[C@@H]3O[C@H](CO)[C@@H](O)[C@H](O)[C@H]3O)[C@H]12`: the Potency result in assay [1], in assay [2], in assay [3], in assay [5] and in assay [6] was “inactive” in each case. Also, the Potency in assay [4] is 5.82 µM (active).
